Data published in PubChem BioAssay (EPA / NIEHS).
Active and inactive are the calls of the source. The calls were made as follows: active = hit-call score of the fitted dose curve at least 0.9, where 1 is the maximum; inactive = score below 0.9.

Legend:
[1] = target: Transcription factor E2F1 (Homo sapiens) (UniProt Q01094); test: ATG_E2F_CIS: Attagene CIS-FACTORIAL HepG2 Assay for human E2F Transcription Factor 1 (AID 2282935); settings: HepG2 Attagene cis-reporter, E2F reporter RNA transcripts; actives raise or lower the signal
Procedure, shortened: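 Total RNA from 24 h-treated, reporter-transfected HepG2 cells undergoes DNase I treatment, oligo(dT) reverse transcription, PCR and 6-FAM primer extension before capillary electrophoresis.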

[2] = ATG_E_Box_CIS: Attagene CIS-FACTORIAL HepG2 Assay for human Enhancer Box (E-box) (AID 2282936); settings: HepG2 E-box cis-reporter transcription, actives raise or lower the signal
Procedure, shortened: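 DMSO served as negative control and baseline for bidirectional fitting. Human hepatoma HepG2 cells, transiently transfected with cis-reporter constructs, were dosed 24 h; reporter mRNA read by RT-PCR and capillary electrophoresis.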

[3] = ATG_M_61_CIS: Attagene CIS-FACTORIAL HepG2 Assay for M61 Transcription Factor (Internal Marker) (AID 2282937); settings: HepG2 Attagene CIS-FACTORIAL M61 internal marker reporter; actives raise or lower the signal
Procedure, shortened: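 Endogenous transcription factor activity in HepG2 is read through transiently transfected cis-element reporter units. After 24 h dosing, RNA undergoes reverse transcription, PCR and primer extension with 6-FAM before capillary electrophoresis; DMSO-referenced bidirectional fit.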

[4] = ATG_EGR_CIS: Attagene CIS-FACTORIAL HepG2 Assay for human Early Growth Response 1 (EGR1) (AID 2282938); settings: HepG2 Attagene CIS-FACTORIAL EGR reporter mRNA; actives raise or lower the signal
Procedure, shortened: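 Activity is taken as induction or loss of reporter mRNA versus DMSO, fitted bidirectionally. Transcripts from cis-regulated reporter units in transiently transfected HepG2 were measured after 24 h by RT-PCR with capillary electrophoresis.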

[5] = ATG_M_19_CIS: Attagene CIS-FACTORIAL HepG2 Assay for M19 Transcription Factor (Internal Marker) (AID 2282939); settings: HepG2 Attagene CIS-FACTORIAL M19 internal marker reporter; actives raise or lower the signal
Procedure, shortened: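 Background-control endpoint from a multiplexed HepG2 reporter panel. Cells carrying cis-regulated reporter constructs are treated 24 h, then reporter transcripts are amplified, fluorescently labelled and sized by capillary electrophoresis. DMSO defines baseline.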

[6] = ATG_ERE_CIS: Attagene CIS-FACTORIAL HepG2 Assay for Estrogen Response Element (ERE) (AID 2282940); settings: HepG2 ERE cis-reporter, Attagene RNA transcript; actives raise or lower the signal
Procedure, shortened: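 Cells used were human hepatoma HepG2, transfected with multiple reporter transcription units under cis-regulatory promoters. Reporter mRNA, read 24 h post-dosing via fluorescent RT-PCR products on capillary electrophoresis, was fitted bidirectionally relative to DMSO.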

[7] = ATG_Ets_CIS: Attagene CIS-FACTORIAL HepG2 Assay for human Erythroblast Transformation Specific (ETS) (AID 2282941); settings: HepG2 ETS cis-reporter transcription, actives raise or lower the signal
Procedure, shortened: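 HepG2 cells transfected with multiple cis-regulated reporter units measuring endogenous ETS-driven transcription, 24 h after dosing. Reporter mRNA quantified by RT-PCR with capillary electrophoresis; bidirectional fit relative to DMSO.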

[8] = target: Hepatocyte nuclear factor 3-beta (Homo sapiens) (UniProt Q9Y261); test: ATG_FoxA2_CIS: Attagene CIS-FACTORIAL HepG2 Assay for human Forkhead box A2 (FOXA2) (AID 2282942); settings: HepG2 cis-reporter transcription factor activity, 24 h; actives raise or lower the signal
Procedure, shortened: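 Reporter transcript induction is measured by fluorescence after capillary electrophoresis of RT-PCR products from HepG2 cells exposed 24 h. Cis-regulated reporter units report endogenous factor activity; curves fitted both directions against DMSO.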

[9] = ATG_FoxO_CIS: Attagene CIS-FACTORIAL HepG2 Assay for human Forkhead box O (FoxO) (AID 2282943); settings: HepG2 Attagene cis-reporter, FoxO element, mRNA; actives raise or lower the signal
Procedure, shortened: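 Human hepatoma HepG2 cells carry transiently introduced reporter transcription units controlled by cis promoter elements. Chemical treatment lasted 24 h, and mRNA signal was compared with DMSO.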

[10] = ATG_GATA_CIS: Attagene CIS-FACTORIAL HepG2 Assay for human GATA Binding Protein (AID 2282944); settings: HepG2 GATA cis-element reporter, Attagene multiplex mRNA; actives raise or lower the signal
Procedure, shortened: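 Endogenous transcription factor activity was captured through cis-promoter-driven reporters in transfected HepG2 cells. After 24 h exposure, reporter transcripts were quantified by RT-PCR with fluorescent capillary electrophoresis, and responses fitted both directions against DMSO.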

[11] = ATG_GLI_CIS: Attagene CIS-FACTORIAL HepG2 Assay for human Zinc Finger Protein GLI1 (AID 2282945); settings: HepG2, Attagene cis-factorial reporter mRNA, GLI element; actives raise or lower the signal
Procedure, shortened: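 Bidirectional curve fits relative to DMSO, using reporter mRNA levels from RT-PCR plus capillary electrophoresis. Cells were HepG2 transiently carrying cis-regulated reporter constructs, harvested 24 h after dosing.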

[12] = target: Bile acid receptor (Homo sapiens) (UniProt Q96RI1); test: ATG_IR1_CIS: Attagene CIS-FACTORIAL HepG2 Assay for human Nuclear Receptor Subfamily 1 Group H Member 4 (NR1H4), IR1 submotif (AID 2282946); settings: IR1 reporter transcription, actives raise or lower the signal
Procedure, shortened: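 Cells (human HepG2) carry transiently transfected cis-promoter reporter transcription units. Compounds are incubated 24 h, total RNA is reverse-transcribed and amplified, and labelled fragments are resolved by capillary electrophoresis. Curves use DMSO as baseline.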

[13] = ATG_ISRE_CIS: Attagene CIS-FACTORIAL HepG2 Assay for human Interferon Regulatory Factor 1 (IRF1) binding to an Interferon-Stimulated Response Element (ISRE) (AID 2282948); settings: HepG2 ISRE cis-reporter (Attagene), mRNA transcription readout; actives raise or lower the signal
Procedure, shortened: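 Transiently transfected HepG2 cells carrying cis-element reporter units, dosed 24 hours. Reporter mRNA quantified by RT-PCR, fluorescent primer extension, HpaI digestion and capillary electrophoresis. Bidirectional fitting relative to DMSO.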

[14] = ATG_M_32_CIS: Attagene CIS-FACTORIAL HepG2 Assay for M32 Transcription Factor (Internal Marker) (AID 2282949); settings: HepG2 Attagene cis-factorial M32 reporter, mRNA; actives raise or lower the signal;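 also: background control marker of the multiplexed CIS panel rather than a real target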
Procedure, shortened: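 Internal background marker read-out: RT-PCR/capillary electrophoresis fluorescence of reporter transcripts from transiently transfected HepG2 cells after 24 h chemical exposure. Activity fitted bidirectionally relative to DMSO negative control.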

[15] = ATG_M_06_CIS: Attagene CIS-FACTORIAL HepG2 Assay for M06 Transcription Factor (Internal Marker) (AID 2282950); settings: HepG2 Attagene CIS-FACTORIAL M06 internal marker reporter; actives raise or lower the signal
Procedure, shortened: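 Steps: transfect HepG2 with multiplexed cis-element reporter constructs; dose chemical 24 h; extract RNA with DNase treatment; reverse-transcribe, PCR-amplify, 6-FAM label, HpaI digest; separate fragments by capillary electrophoresis. Activity fitted both directions versus DMSO.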

[16] = target: Hypoxia-inducible factor 1-alpha (Homo sapiens) (UniProt Q16665); test: ATG_HIF1a_CIS: Attagene CIS-FACTORIAL HepG2 Assay for human Hypoxia Inducible Factor 1 (HIF1A) (AID 2282951); settings: HepG2 Attagene cis-factorial HIF1a reporter transcription; actives raise or lower the signal
Procedure, shortened: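 Fluorescence intensity of capillary-separated, 6-FAM-labelled reporter amplicons gives mRNA induction in HepG2 cells carrying transfected cis-promoter reporter units; cells exposed 24 h, responses fitted up or down from DMSO.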

[17] = target: Hepatocyte nuclear factor 6 (Homo sapiens) (UniProt Q9UBC0); test: ATG_HNF6_CIS: Attagene CIS-FACTORIAL HepG2 Assay for human Hepatocyte Nuclear Factor 6 (HNF6) (AID 2282952); settings: HepG2 Attagene cis-factorial HNF6 reporter transcription; actives raise or lower the signal
Procedure, shortened: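 HepG2 cells transiently transfected with cis-element-driven multiple reporter transcription units, dosed 24 h; reporter mRNA quantified by RT-PCR, FAM primer extension, HpaI digestion and capillary electrophoresis; bidirectional fit versus DMSO baseline.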

[18] = target: Heat shock factor protein 1 (Homo sapiens) (UniProt Q00613); test: ATG_HSE_CIS: Attagene CIS-FACTORIAL HepG2 Assay for human Heat Shock Transcription Factor 1 (HSE) (AID 2282953); settings: HepG2 HSE cis-reporter, Attagene RNA transcription; actives raise or lower the signal
Procedure, shortened: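 Cells were transfected with cis-element-driven reporter constructs, dosed for 24 h, then total RNA was reverse-transcribed and reporter cDNA amplified, FAM-labelled and digested with HpaI. Fragments were resolved by capillary electrophoresis; gain or loss was fitted against DMSO.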

[19] = ATG_MRE_CIS: Attagene CIS-FACTORIAL HepG2 Assay for human Metal Responsive Element (MRE) (AID 2282954); settings: HepG2 MRE cis-reporter transcription, Attagene multiplex; actives raise or lower the signal
Procedure, shortened: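 After a 24 h chemical exposure, transiently transfected HepG2 cells yield RNA whose reporter sequences are amplified, FAM-labelled and sized by capillary electrophoresis. Curves are fitted bidirectionally relative to DMSO.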

[20] = ATG_GRE_CIS: Attagene CIS-FACTORIAL HepG2 Assay for human Glucocorticoid Response Elements (GRE) (AID 2282947); settings: HepG2 GRE cis-reporter, Attagene multiplex mRNA; actives raise or lower the signal
Procedure, shortened: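 Assay uses human hepatoma HepG2 cells transfected with cis-promoter reporter units, exposed 24 h. mRNA from reporters detected by RT-PCR plus capillary electrophoresis; DMSO serves as negative control and baseline.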

Measured: AC50

Hypoxia-inducible factor 1-alpha (Homo sapiens), sequence (Q16665 whole entry, looked up): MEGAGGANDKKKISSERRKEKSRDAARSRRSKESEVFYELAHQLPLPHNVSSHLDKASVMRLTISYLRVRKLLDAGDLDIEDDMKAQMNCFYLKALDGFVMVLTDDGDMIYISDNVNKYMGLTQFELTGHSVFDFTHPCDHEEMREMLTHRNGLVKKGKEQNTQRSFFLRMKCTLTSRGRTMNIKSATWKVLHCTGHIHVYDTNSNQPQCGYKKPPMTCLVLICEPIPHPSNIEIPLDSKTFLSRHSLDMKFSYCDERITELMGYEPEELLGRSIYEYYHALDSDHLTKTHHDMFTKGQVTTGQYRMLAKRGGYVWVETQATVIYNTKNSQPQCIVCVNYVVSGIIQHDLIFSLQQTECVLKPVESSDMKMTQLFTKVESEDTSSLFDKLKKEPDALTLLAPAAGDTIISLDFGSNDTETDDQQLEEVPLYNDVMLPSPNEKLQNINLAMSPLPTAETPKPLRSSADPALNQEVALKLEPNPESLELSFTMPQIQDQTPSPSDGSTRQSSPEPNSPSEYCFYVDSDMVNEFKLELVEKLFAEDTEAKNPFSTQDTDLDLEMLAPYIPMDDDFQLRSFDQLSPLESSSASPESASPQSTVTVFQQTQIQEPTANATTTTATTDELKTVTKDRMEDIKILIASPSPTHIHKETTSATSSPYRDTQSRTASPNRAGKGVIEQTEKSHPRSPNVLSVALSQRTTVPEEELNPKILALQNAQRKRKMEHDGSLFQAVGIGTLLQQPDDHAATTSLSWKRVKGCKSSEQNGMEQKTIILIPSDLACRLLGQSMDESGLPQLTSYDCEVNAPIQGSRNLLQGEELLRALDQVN
Hepatocyte nuclear factor 6 (Homo sapiens), sequence (Q9UBC0 whole entry, looked up): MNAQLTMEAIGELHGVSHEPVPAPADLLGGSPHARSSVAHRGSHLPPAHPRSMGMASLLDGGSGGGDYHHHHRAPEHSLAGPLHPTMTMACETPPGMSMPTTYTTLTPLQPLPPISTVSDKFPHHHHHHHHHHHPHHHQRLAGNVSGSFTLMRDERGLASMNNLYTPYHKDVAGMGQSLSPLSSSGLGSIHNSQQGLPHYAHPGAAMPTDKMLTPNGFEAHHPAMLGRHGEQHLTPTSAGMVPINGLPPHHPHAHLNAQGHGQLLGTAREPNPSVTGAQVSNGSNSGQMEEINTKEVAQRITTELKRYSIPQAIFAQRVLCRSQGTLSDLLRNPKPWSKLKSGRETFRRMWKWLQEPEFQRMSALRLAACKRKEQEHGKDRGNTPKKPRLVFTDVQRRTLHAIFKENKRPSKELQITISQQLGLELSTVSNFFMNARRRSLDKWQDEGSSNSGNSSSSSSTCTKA
Transcription factor E2F1 (Homo sapiens), sequence (Q01094 whole entry, looked up): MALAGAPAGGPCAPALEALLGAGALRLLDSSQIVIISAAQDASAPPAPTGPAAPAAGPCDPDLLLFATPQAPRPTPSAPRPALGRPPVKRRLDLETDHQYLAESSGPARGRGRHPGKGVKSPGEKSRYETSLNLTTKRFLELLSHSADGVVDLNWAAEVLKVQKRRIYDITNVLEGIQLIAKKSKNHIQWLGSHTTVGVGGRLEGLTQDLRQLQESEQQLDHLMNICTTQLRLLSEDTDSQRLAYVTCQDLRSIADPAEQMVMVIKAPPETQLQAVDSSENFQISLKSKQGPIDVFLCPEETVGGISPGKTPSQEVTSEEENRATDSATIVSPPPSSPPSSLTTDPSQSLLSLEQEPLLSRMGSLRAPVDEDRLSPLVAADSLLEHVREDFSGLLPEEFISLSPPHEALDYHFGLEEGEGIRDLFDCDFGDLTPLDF
Hepatocyte nuclear factor 3-beta (Homo sapiens), sequence (Q9Y261 whole entry, looked up): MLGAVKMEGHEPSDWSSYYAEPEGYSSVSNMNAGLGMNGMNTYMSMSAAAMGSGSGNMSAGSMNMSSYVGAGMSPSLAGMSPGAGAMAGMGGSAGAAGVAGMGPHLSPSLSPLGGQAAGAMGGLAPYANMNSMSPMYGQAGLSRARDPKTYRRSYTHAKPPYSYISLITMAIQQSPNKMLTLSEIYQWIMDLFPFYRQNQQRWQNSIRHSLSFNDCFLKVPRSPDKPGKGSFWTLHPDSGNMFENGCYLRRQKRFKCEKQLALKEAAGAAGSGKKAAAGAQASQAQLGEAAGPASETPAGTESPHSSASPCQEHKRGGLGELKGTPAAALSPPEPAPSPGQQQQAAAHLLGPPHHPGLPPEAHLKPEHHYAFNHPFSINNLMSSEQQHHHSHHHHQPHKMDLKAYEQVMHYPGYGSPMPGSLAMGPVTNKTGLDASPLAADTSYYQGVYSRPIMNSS
Heat shock factor protein 1 (Homo sapiens), sequence (Q00613 whole entry, looked up, the tested form may be a part): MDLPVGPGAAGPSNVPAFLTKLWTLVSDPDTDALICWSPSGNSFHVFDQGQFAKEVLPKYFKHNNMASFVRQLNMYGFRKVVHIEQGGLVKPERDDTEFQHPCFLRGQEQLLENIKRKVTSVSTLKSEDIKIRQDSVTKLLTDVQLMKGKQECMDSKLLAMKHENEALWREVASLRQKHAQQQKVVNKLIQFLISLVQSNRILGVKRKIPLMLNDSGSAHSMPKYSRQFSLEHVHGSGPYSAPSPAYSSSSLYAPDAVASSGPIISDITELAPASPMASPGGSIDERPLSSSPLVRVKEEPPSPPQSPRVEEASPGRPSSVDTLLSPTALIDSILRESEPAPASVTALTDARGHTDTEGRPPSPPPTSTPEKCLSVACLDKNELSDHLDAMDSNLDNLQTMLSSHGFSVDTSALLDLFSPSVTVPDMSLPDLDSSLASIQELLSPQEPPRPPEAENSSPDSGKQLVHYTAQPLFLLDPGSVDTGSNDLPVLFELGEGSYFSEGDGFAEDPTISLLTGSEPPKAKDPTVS
Bile acid receptor (Homo sapiens), sequence (Q96RI1 whole entry, looked up, the tested form may be a part): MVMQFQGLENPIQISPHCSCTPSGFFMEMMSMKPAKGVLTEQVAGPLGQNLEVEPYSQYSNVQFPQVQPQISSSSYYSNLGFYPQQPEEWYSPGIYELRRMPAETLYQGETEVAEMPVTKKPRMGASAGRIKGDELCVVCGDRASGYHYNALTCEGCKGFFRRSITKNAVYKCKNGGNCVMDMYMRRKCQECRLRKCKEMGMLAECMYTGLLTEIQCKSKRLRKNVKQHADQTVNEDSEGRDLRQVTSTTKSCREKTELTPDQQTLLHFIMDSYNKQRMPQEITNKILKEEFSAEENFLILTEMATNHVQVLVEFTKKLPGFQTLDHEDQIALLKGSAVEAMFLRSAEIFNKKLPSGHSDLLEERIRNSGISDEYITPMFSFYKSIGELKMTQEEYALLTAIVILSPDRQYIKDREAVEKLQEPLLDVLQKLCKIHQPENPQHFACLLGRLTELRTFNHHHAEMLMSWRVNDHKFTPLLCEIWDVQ

C=CC(C)(CCC=C(C)C)OC(=O)C=Cc1ccccc1 (stereo unspecified)
active: [6] 17.7 µM
not listed: [20]
inactive: all other assays above

CC(=O)CCC1=C(C)CCCC1(C)C
active: [6] 29.8 µM
not listed: [12] | [19]
inactive: all other assays above

c1ccc(-c2nc3ccccc3[nH]2)cc1
not listed: [20]
inactive: all other assays above
